Consider 39 compounds from PubChem BioAssay (NCI).

Compounds without any hit were thinned out: in the full panel of roughly 83,000, 20% have a hit.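 Activity criterion: percent growth below 10, measured after cells in 96-well plates were exposed to a single compound concentration for 48 hours.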 Values without a mark were called inactive. The source made the active and inactive calls.

The subject of the experiment is HOP-92 NSCLC. Kind of experiment: NCI-60 one-dose screen, 48 h (100 = growth as untreated, 0 = no growth, -100 = all killed). Conditions: 10 µM unless noted.
As for `C/C=C(\C)C(C(=O)NC1CCCCC1)N(C(=O)C1CCc2cc(F)ccc2O1)c1ccc(Cl)cc1` (centres undefined), the growth was 108%.

As for `N=C(N)c1ccc(-c2cc(Cl)cc(Cl)c2)cn1`, the growth is 59.3%.

As for `COc1ccc(-c2cc(-c3ccccc3)nc(SCCCC(=O)NO)n2)cc1OC`, the growth was -10.6% (active).

Turning to `CCC(C)/C(=C\C#N)NCCCN/C(=C/C#N)C(C)CC` (centres undefined), the growth was 86.5%.

As for `CC1=C(C#N)C(=O)NC(C)C1` (centres undefined), the growth was 83.1%.

In the case of `COc1cccc(/C=C2\Oc3cc(OCCCN4CCCC4)ccc3C2=O)c1OC`, the growth is 91.2%.

Regarding `COc1cc(C2C3=C(COC3=O)Nc3cc4c(cc32)CCC4)cc2c1OCO2` (centres undefined), the growth was 41.1%.

Regarding `CCN(CC)c1ccc(/C=C2\Oc3ccc(O)c(I)c3C2=O)cc1`, the growth was 81.9%.

`C=C(C)[C@@H]1CC[C@]2(C(=O)O)CC[C@]3(C)[C@H](CC[C@@H]4[C@@]5(C)C[C@@H](CC#Cc6ccc(C(F)(F)F)cc6)[C@H](O)C(C)(C)[C@@H]5CC[C@]43C)[C@@H]12`: the growth is -16.9% (active).

`COc1ccc2c(c1)[nH]c(=O)c1c3cccc(F)c3cn21`: the growth is 69.4%.

Take `CCOC(=O)C1=C(C)NC(C)=C(C(=O)OCC)C1(C)C`: the growth was 98.3%.

On to `COc1cccc(/C=C/C(=O)Nc2cc(OC)c3c(c2)OCO3)c1`, for which the growth was 86.5%.

Consider `COc1cccc(-c2nc3sccn3c2-c2ccnc(NCCCNS(=O)(=O)c3ccc(F)cc3)c2)c1`, for which the growth is 58.8%.

`COc1ccc(S(=O)(=O)Nc2cc(/C=C\c3cc(OC)c(OC)c(OC)c3)cc(OC)c2OC)cc1`: the growth was 20.1%.

Consider `Cc1ccc(C(=O)NCCCNc2nccc(-n3ccc4cccnc43)n2)cc1`, for which the growth was 96.4%.

In the case of `N/C(=N\C(N)=N\c1nc2ccccc2s1)c1ccncc1`, the growth was 65.2%.

Regarding `COC(=O)c1nc(-c2ccccc2)oc1S(=O)(=O)N1CCN(c2cccc(Cl)c2)CC1`, the growth was 48.2%.

For the compound `CCCCCCCCC(C)OC(=O)c1nn(C(C)=O)c2ccccc12` (centres undefined), the growth was 98.7%.

For the compound `Cc1ccc(N2CCN(C(C)C(N)=O)CC2)cc1` (centres undefined), the growth was 123%.

Turning to `COc1ccc(S(=O)(=O)NCCCNc2nccc(-c3c(-c4cccc([N+](=O)[O-])c4)nc4sccn34)n2)cc1`, the growth is 82.1%.

For `COc1ccc(-n2c(=S)sc3c(Cl)nc(C)nc32)c(OC)c1`, the growth is 54.2%.

As to `N[C@@H]1CCN(C(=O)c2cc3cc(Cl)c(F)c(F)c3[nH]2)C1`, the growth was 74.1%.

Turning to `C=C[C@@H]1C[C@@H]2Cc3cc(F)ccc3N1O2`, the growth is 105%.

For the compound `CCCCN(CCCC)C(=O)CC`, the growth was 96.4%.

Consider `CC12CCC3C4(C)COC(c5ccco5)OC4CCC3(C)C1CC(C1=CCOC1=O)O2` (centres undefined), for which the growth is 100%.

On to `CCCCN(CCCC)C(=N)c1ccnc2ccccc12`, for which the growth is 96.4%.

`C=C1C(=O)O[C@H]2[C@H]1CC/C(Cn1cc(CNC(=O)c3cc4ccccc4[nH]3)nn1)=C\CC[C@@]1(C)O[C@@H]21`: the growth is 32.2%.

For `NC(=O)CCCN1C/C(=C\c2ccccc2)C(=O)c2ccccc21`, the growth was 84.4%.

Turning to `COc1cc(/C=C/C(=O)N2CCN(C(=O)/C=C/c3cc(OC)c(OC)c(OC)c3)CC2)cc(OC)c1OC`, the growth was 99.7%.

Consider `COc1ccc(Nc2ncccc2C(=O)NCc2cn(Cc3cccc(Oc4ccccc4)c3)nn2)cc1`, for which the growth is 68.5%.

Take `c1ccc(-c2nnc(-c3ccccn3)s2)nc1`: the growth is 89.7%.

In the case of `C=C1CCC2C(C)(CO)C(O)CCC2(C)C1CC(NCc1ccccc1)C1=CCOC1=O` (centres undefined), the growth was 99.8%.

Regarding `CCCCCCCCCCCC(=O)NCCC[N+](C)(C)CC(=O)[O-]`, the growth was 79.1%.

As to `CC(C)CSc1nc(NN)c(C#N)c(-c2ccc(F)cc2)n1`, the growth was 105%.

Consider `O=c1[nH]c(-c2ccccc2)nc(CN2CCCCC2)c1O`, for which the growth was 92.8%.

Take `Cc1ccc(S(=O)(=O)Nc2c(Br)cc(Br)cc2C(N)=O)cc1`: the growth is 94.4%.

For `Nc1nc(-c2ccccc2)c(CCCOc2ccc(NC(=O)CBr)cc2)c(=O)[nH]1`, the growth was 99.6%.

On to `Nc1cccc(-c2nc3sccn3c2-c2ccnc(NCCNS(=O)(=O)c3ccc(C(F)(F)F)cc3)n2)c1`, for which the growth was -6.13% (active).

Consider `Cc1ccc(-c2nc(C#N)c(S(=O)(=O)n3nc(-c4ccccc4)cc3N)o2)cc1`, for which the growth was 89.1%.
